HepG2 tox-1 – kills HepG2 cells in TGF-b inhibitor counter-screen; AID 588856; Potency, µM (top dose mostly 46.1 µM), without a hit: at the top dose activity change, negative = cytotoxicity, hits mostly cytotoxic; HepG2 CAGA-GFP viability, ATP luminescence, 18 h; 410,000 tested, 0.76% active; note: potency is the fitted concentration of half-maximal effect
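HepG2 CAGA-GFP cells (1000/well, DMEM with 1% FBS) received compound, then TGF-beta at 500 pg/mL final, and were incubated 18 hours at 37 degrees C. Viability was read by CellTiter-Glo luminescence. Media-only wells were set as complete cell-killing and DMSO as no toxicity.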
HT1080 IDH1KD tx – toxicity to HT-1080 IDH1 knockdown cells (counter line) | HT-1080 IDH1 knockdown viability, ATP luminescence, 48 h | Potency, µM (series often up to 46.1 µM), inactives show at the top dose activity, negative = toxicity, most hits filed as cytotoxic | 360,000 tested, 2% active | AID 686971;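 note: potency is the fitted concentration of half-maximal effect; 0% = DMSO wells and -100% = cell-free medium wells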
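HT-1080-IDH1KD cells (IDH1 knocked down), 750/well in RPMI with 5% FBS, treated with compound 48 h at 37 degrees C. Viability by CellTiter-Glo luminescence, normalised to DMSO and no-cell wells; concentration-response curves classed.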
HT1080-NT tox – kills 2HG-producing HT-1080-NT fibrosarcoma cells; 360,000 tested, 1.6% active; HT-1080-NT fibrosarcoma viability, CellTiter-Glo ATP luminescence, 48 h; Potency, µM (titrated, usually from 46.1 µM), inactives show top-dose activity, negative = less viability, most hits filed as cytotoxic;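 note: NT is the 2HG producing partner of a matched IDH1 knockdown line; potency is the fitted concentration of half-maximal effect; 0% = DMSO-treated cells and -100% = media-only wells without cells; nearly all actives have a fitted effect of over 55% in size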
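A 48-hour cytotoxicity screen used HT-1080-NT cells plated 2 hours before compound delivery. ATP-based CellTiter-Glo luminescence measured viability, normalized to DMSO and no-cell controls.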
IL1B secr inh – inhibitors of inflammasome signaling (IL-1 beta secretion) | AID 743279 | 360,000 tested, 4.7% active | THP-1 LPS/ATP IL-1B secretion, AlphaLISA, 16 h; stronger effect = lower value | activity change, % at 57.5 µM; in the data active = activity change below about -50%; inconclusive = mostly about -30% to -49%; note: % is set by controls: 0 for no effect and ±100 for the full control effect
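THP-1 cells pretreated 1 hr with compounds (up to 57.5 uM final), then stimulated with LPS (250 ng/mL final) plus ATP (1.25 mM final); secreted IL-1B measured by AlphaLISA after 16 hr, decreased signal indicating inhibition.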
Giardia kill – Giardia lamblia killing; 340,000 tested, 0.15% active; Giardia lamblia trophozoite viability; activity change, % at 7.66 µM, hits read low; in the data active = activity change below about -80%; inconclusive = between about -30% and that limit;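 note: parasites exposed to compound for two days anaerobically before the ATP read; % is set by controls: 0 for no effect and ±100 for the full control effect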
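Giardia trophozoites, 100 cells per well, were exposed to compounds for 48 hrs at 37 deg C under anaerobic conditions; viability was then read as ATP content by bioluminescence after 15-30 min at room temperature.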
TGFb SMAD3 inh – inhibitors of TGF-b signaling; 410,000 tested, 1.2% active; HepG2 CAGA-GFP TGF-b/SMAD3 reporter, GFP fluorescence, 18 h; TGF-beta stimulated, 500 pg/mL final; Potency, µM (top dose mostly 46.1 µM), without a hit: top-dose activity, negative = inhibition, hits mostly inhibitors; AID 588855; note: potency is the fitted concentration of half-maximal effect; % is set by controls: 0 for no effect and ±100 for the full control effect; nearly all actives have a fitted effect of over 65% in size
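Using HEPG2 CAGA-GFP reporter cells at 1000 cells/well, we pinned test compounds, stimulated with recombinant TGF-beta (500 pg/mL final) and measured total well GFP after 18 h.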
TGFb confirm – TGF-b pathway inhibition, cherry-pick retest. AID 720534. Potency, µM (titrated, usually from 46.1 µM), without a hit: at the highest dose activity, negative = inhibition, actives largely listed as inhibitors. 1,600 tested, 63% active. HepG2 CAGA-GFP TGF-b reporter, GFP fluorescence, 18 h; cells stimulated with TGF-beta, 500 pg/mL. shares compounds with TGFb SMAD3 inh; note: potency is the fitted concentration of half-maximal effect; % is set by controls: 0 for no effect and ±100 for the full control effect; nearly all actives have a fitted effect of over 65% in size
HepG2 tox-2 – HepG2 cytotoxicity, TGF-b inhibitor counterscreen; shares compounds with TGFb SMAD3 inh; HepG2 CAGA-GFP viability, ATP luminescence, 18 h; cells stimulated with TGF-beta, 500 pg/mL; Potency, µM (doses to about 46.1 µM), for inactives: at the top dose activity, negative = cytotoxicity, usual class: inhibitors; 1,600 tested, 27% active; AID 720535; note: potency is the fitted concentration of half-maximal effect; % is set by controls: 0 for no effect and ±100 for the full control effect; nearly all actives have a fitted effect of over 70% in size
TGFb CCL64 inh – blocks TGF-b signaling in CCL64 reporter cells; shares compounds with TGFb SMAD3 inh; 1,600 tested, 41% active; CCL64 CAGA-GFP reporter, TGF-b stimulated, GFP fluorescence, 18 h; Potency, µM (series often up to 46.1 µM), inactives show at the highest dose activity, negative = inhibition, most hits filed as inhibitors; AID 720536; note: potency is the fitted concentration of half-maximal effect; nearly all actives have a fitted effect of over 65% in size
COP TGFb inh – validation of TGF-b inhibitors in HepG2 COP promoter reporter; shares compounds with TGFb SMAD3 inh; HepG2 COP-GFP TGF-b reporter, GFP fluorescence, 18 h; cells stimulated by added recombinant TGF-beta; Potency, µM (top dose mostly 46.1 µM), without a hit: at the highest dose activity, negative = inhibition, hits mostly inhibitors; 1,600 tested, 3% active; AID 720537; note: potency is the fitted concentration of half-maximal effect; nearly all actives have a fitted effect of over 70% in size
* hit, by the source's call; ? = inconclusive; . = no result given. Only some compounds are listed: those with a hit (about 6.5% of all), similar ones and a draw of the others. Unless noted, calls come from the whole dose curve; as a rule, active = well fitted curve in the direction sought with a large enough effect; inconclusive = small, poorly fitted or top-dose-only effect, or another doubt; inactive = no such curve, though single readings can be large; an effect the other way counts as inactive or inconclusive.

SMILES | HepG2 tox-1 | HT1080 IDH1KD tx | HT1080-NT tox | IL1B secr inh | Giardia kill | TGFb SMAD3 inh | TGFb confirm | HepG2 tox-2 | TGFb CCL64 inh | COP TGFb inh
COc1cccc(/C=N/Nc2ncnc(Cl)c2N)c1O | -27% | 4.1µM* | 8.2µM* | 14 | -2 | 7.1µM* | ? | 12µM* | 5.2µM* | 57%
O=C(Nc1ccc([N+](=O)[O-])cc1)Nc1cnccn1 | -51% | -8% | -13% | ? | -16 | ? | ? | ? | ? | 13%
N/C(=N\N=C/c1ccc(F)cc1)N/N=C\c1ccc(F)cc1 | -131% | 1% | 4% | -21 | -14 | ? | . | . | . | .
Cc1cc(N2CCOCC2)nc(NCc2ccccc2)n1 | 1% | 0% | 12% | -15 | -12 | 10µM* | 15µM* | -24% | ? | 1%
Cn1c(NCc2ccco2)nc2c1c(=O)n(Cc1ccc(Cl)cc1)c(=O)n2C | -14% | -18% | -23% | -24 | -3 | 14% | . | . | . | .
Cc1cc(C)nc(/N=C(\N)Nc2ccccc2-c2ccccc2)n1 | -34% | ? | ? | -98* | 20 | 10µM* | ? | ? | ? | 71%
O=C(Nc1csc([N+](=O)[O-])c1)Nc1ccccc1Cl | -57% | ? | ? | -98* | ? | 13µM* | 16µM* | ? | ? | 48%
CC(=O)N1CCC2(CC1)C/C(=N\NC(=S)Nc1ccccc1C)c1cc(O)ccc1O2 | -27% | -18% | -20% | 0 | 18 | -5% | . | . | . | .
Cc1ccc(NC(=O)CNc2ccc(Cl)c(Cl)c2)cc1S(=O)(=O)N(C)C | -25% | ? | ? | 1 | -1 | 10µM* | 12µM* | ? | ? | 55%
Cc1ccc2nc(/N=C(\N)NC(=O)NC3CCCCC3)nc(C)c2c1 | -17% | 23µM* | 15µM* | -55* | 7 | 10µM* | 12µM* | ? | 16µM* | 54%
NS(=O)(=O)c1ccc(NC(=S)Nc2ccn(Cc3cccc4ccccc34)n2)cc1 | -20% | ? | ? | 0 | -7 | 13µM* | 5.8µM* | -29% | ? | -6%
O=c1[nH]c2ccc(Cl)cc2c(-c2ccccc2)c1N1CCN(c2ccccn2)CC1 | -3% | 3% | 0% | 19 | 7 | -17% | . | . | . | .
COc1cc(C(=O)NNC(=O)c2ccc3c(c2)OCCO3)cc(OC)c1OC | 1% | -2% | 0% | 6 | 9 | 8% | . | . | . | .
COc1ccccc1NC(=O)COc1ccc(CO)cc1Cl | -2% | -6% | -1% | -4 | 1 | 10% | . | . | . | .
COc1cc(Cl)c(S(=O)(=O)N2CCCC2)cc1Cl | -15% | -4% | -12% | 7 | 0 | -2% | . | . | . | .
CCOC(=O)c1cc(-c2ccc(OC)cc2)n(CCC(=O)NCCc2ccc(OCC)c(OCC)c2)c1C | -13% | . | . | . | . | -33% | . | . | . | .
CC(C)C[C@H]1CNC(=S)N1C[C@H]1CCCN1C[C@H](Cc1ccc(O)cc1)N1C[C@H](Cc2ccccc2)N(CC2CCCCCC2)C1=S | -20% | -18% | -27% | -18 | . | ? | ? | -4% | ? | 3%
CCOc1ccccc1NC(=O)Nc1ccccc1OCc1cc(=O)n2ccccc2n1 | -8% | . | . | . | . | -1% | . | . | . | .
COc1cccc(-c2cnc3c(NC=O)cc(-c4ccc(OC)cc4OC)cn23)c1 | -22% | ? | ? | 47 | . | 4.5µM* | 4.1µM* | -28% | 3.3µM* | 16%
CSc1nc2ccccc2cc1/C=C(\C#N)c1ccc(Cl)c(Cl)c1 | -14% | -6% | -5% | -20 | -10 | 17% | . | . | . | .
COc1cccc(NC(=O)c2cnc(SC)nc2)c1 | -18% | -23% | -12% | 71 | -12 | ? | . | . | . | .
COc1ccc(C(=O)C[n+]2cc(-c3ccc(OC)cc3)n3c2CCCC3)cc1 | -10% | ? | -20% | -12 | -24 | -1% | . | . | . | .
CC1(Cc2cccc(C(F)(F)F)c2)C(=O)Nc2ccc(-c3ccc(F)c(Cl)c3)cc21 (stereo unspecified) | 10µM* | ? | ? | -70* | . | 10µM* | ? | 18µM* | ? | 38%
COc1cc(C2c3cc4c(cc3OC(NCCc3ccccc3)C2C)OCO4)cc(OC)c1OC (stereo unspecified) | -10% | 1µM* | 1µM* | 41 | -5 | ? | ? | -2% | 16µM* | -10%
CSc1nc(-c2ccccc2)c(C#N)c(=O)n1C | -6% | 0% | 22% | ? | 2 | -11% | . | . | . | .
O=C(NCc1ccccc1Cl)NCc1ccccc1Cl | 8% | 5% | 15% | 14 | -12 | 3% | . | . | . | .
COc1ccc(CCNc2c3ccccc3nc3ccccc23)cc1OC | -49% | ? | 21µM* | -94* | 6 | 16µM* | 15µM* | 21µM* | 26µM* | -19%
CCOC(=O)c1c(C)oc2c1c(C=NCc1ccccn1)c(O)c1ccccc12 | -6% | -13% | -5% | -94* | -7 | ? | ? | ? | 18µM* | 29%
Cc1ccc(NC(=O)c2cc(S(=O)(=O)N(C)C)ccc2N2CCCC2)cc1F | -1% | -26% | -14% | 0 | -9 | 10µM* | 13µM* | -15% | 18µM* | -11%
Cc1cc(S(=O)(=O)c2ccc(Cl)cc2)nc(S(=O)(=O)c2ccc(Cl)cc2)c1C#N | -119% | 6.5µM* | ? | -103* | . | 7.1µM* | 5.8µM* | 18µM* | 1.8µM* | 18µM*
